A short description of test [1]: Nuclear factor erythroid 2-related factor 2/antioxidant responsive element (Nrf2/ARE) small molecule agonists: qHTS cell viability counter screen in human keratinocytes (AID 1919968; active means well fitted curve in the direction sought with a large enough effect in the repeat runs; an effect the other way counts as inactive or inconclusive; further: nearly all actives have a fitted effect of over 55% in size; further: potency means the concentration at half of the fitted maximal effect). Summed up: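 Seed 1,500 KeratinoSens cells per well, then incubate 5 h at 37 C/5% CO2. Add compounds in DMSO and incubate 23 h. Add CellTiter-Fluor, wait 1 h and read fluorescence.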
A general note: qHTS replaces the single test concentration by a dilution series.

The nature of test [2]: Nuclear factor erythroid 2-related factor 2/antioxidant responsive element (Nrf2/ARE) small molecule agonists: luciferase reporter gene qHTS assay in human keratinocytes (AID 1919969). Further: nearly all actives have a fitted effect of over 35% in size. Further: potency means the concentration at half of the fitted maximal effect. Background: A reporter such as luciferase makes a cellular process visible.
The target in test [3] is Gonadotropin-releasing hormone receptor (Homo sapiens) (UniProt P30968). The test is described as follows: Human gonadotropin-releasing hormone receptor (GnRHR) small molecule agonists, calcium flux assay in GnRHR-HEK293 cells (AID 1920063). Further: nearly all actives have a fitted effect of over 35% in size. Summed up: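 Cells: HEK293 stably expressing human GnRHR. Steps: overnight (18 h) culture, 1 h calcium dye loading at 37 C, compound addition, kinetic fluorescence read at 480/540 nm. Each compound tested at 15 concentrations in triplicate.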
Chain of Gonadotropin-releasing hormone receptor (Homo sapiens) (P30968 whole entry, looked up): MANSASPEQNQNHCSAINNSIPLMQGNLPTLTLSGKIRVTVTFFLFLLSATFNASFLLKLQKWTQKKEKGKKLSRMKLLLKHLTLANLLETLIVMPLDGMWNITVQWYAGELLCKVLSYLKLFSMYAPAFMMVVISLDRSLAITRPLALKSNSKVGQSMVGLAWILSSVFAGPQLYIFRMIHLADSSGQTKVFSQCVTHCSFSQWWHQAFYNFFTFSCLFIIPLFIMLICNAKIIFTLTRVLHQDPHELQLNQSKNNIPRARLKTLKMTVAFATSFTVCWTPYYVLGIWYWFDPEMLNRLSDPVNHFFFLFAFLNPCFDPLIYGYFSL
A general note: A change in cytosolic calcium serves as a functional read-out for many receptors and channels.

Test [4] deals with KiSS-1 receptor (Homo sapiens) (UniProt Q969F8). The test is described as follows: Human kisspeptin (KISS1R) small molecule agonists, calcium flux assay in KISS1R-HEK293 cells (AID 1920064; active means well fitted curve in the direction sought with a large enough effect in the repeat runs; an effect the other way counts as inactive or inconclusive). Summed up:
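Cells plated and incubated 18 h; dye added, 1 h at 37 C; compounds in DMSO pinned in; signal read at 480/540 nm every second for 3 min. Each compound tested at 15 concentrations in triplicate.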

Test [5] in a line: p53 small molecule agonists, cell-based qHTS assay with human liver microsomes (AID 1963577). Summed up: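 In this qHTS, p53 response-element beta-lactamase cells receive test compound together with a microsome/NADPH activating system (0.5 mg/mL final each) and are incubated 16 h at 37 C before LiveBLAzer fluorescence detection.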
A short description of test [6]: p53 small molecule agonists, cell-based qHTS assay with rat liver microsomes (AID 1963578). Summed up:
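Agonist mode in p53RE-bla reporter cells, with compounds co-incubated 16 h at 37 C alongside 0.5 mg/mL rat liver microsomes and 0.5 mg/mL NADPH (final), followed by a 2 h LiveBLAzer detection step.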

Test [7] is described as follows: p53 small molecule agonists, cell-based qHTS assay with human liver microsomes: qHTS cell viability counter screen (AID 1963579). Further: nearly all actives have a fitted effect of over 45% in size. Summed up: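 Metabolically activated exposure: compounds, human liver microsomes and NADPH (0.5 mg/mL final apiece) were added to p53RE-bla cells seeded 5 h earlier, left 16 h at 37 C, and then assessed for viability by CellTiter-Glo luminescence.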

The nature of test [8]: p53 small molecule agonists, cell-based qHTS assay with rat liver microsomes: qHTS cell viability counter screen (AID 1963580). Further: nearly all actives have a fitted effect of over 45% in size. Summed up: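 In HCT-116 cells carrying a p53 response element-bla reporter, compounds were metabolically activated in situ by rat liver microsomes with NADPH over 16 h. Cell ATP content then served as the cytotoxicity measure.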
The nature of test [9]: p53 small molecule agonists, cell-based qHTS assay: qHTS cell viability counter screen (AID 1963581). Further: nearly all actives have a fitted effect of over 45% in size. Summed up:
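Cells: HCT-116 with p53 response element-driven beta-lactamase. Treatment: 16 h, 37 C, compounds in DMSO. Read: CellTiter-Glo luminescence after 30 min RT.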

The target in test [10] is 5-hydroxytryptamine receptor 2A (Homo sapiens) (UniProt P28223). The test is described as follows: 5-hydroxytryptamine receptor 2A (HTR2A) small molecule antagonists, cell-based qHTS assay (AID 1963586). Further: nearly all actives have a fitted effect of over 45% in size. Further: potency means the concentration at half of the fitted maximal effect. Summed up: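 Antagonist-mode intracellular calcium assay: DOI (4 nM) added after 5 min compound pre-incubation at room temperature to dye-loaded HTR2A-CHO cells. Fluorescence followed for 3 min, sampled every second.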
Chain of 5-hydroxytryptamine receptor 2A (Homo sapiens) (P28223 whole entry, looked up): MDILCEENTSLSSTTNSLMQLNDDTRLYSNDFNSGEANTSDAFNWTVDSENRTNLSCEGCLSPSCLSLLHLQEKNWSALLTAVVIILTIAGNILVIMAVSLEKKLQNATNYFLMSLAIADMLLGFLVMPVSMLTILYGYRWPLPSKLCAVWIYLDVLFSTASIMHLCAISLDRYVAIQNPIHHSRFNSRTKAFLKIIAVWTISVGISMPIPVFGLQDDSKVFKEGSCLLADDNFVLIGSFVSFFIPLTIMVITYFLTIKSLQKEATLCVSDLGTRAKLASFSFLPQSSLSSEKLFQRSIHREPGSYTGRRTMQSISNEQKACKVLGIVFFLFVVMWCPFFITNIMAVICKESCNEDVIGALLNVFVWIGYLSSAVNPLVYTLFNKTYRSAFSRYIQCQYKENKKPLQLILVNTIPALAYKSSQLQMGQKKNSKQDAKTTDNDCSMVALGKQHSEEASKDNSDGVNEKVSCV

Test [11] has the same target. The test is described as follows: 5-hydroxytryptamine receptor 2A (HTR2A) small molecule agonists, cell-based qHTS assay (AID 1963587). Further: nearly all actives have a fitted effect of over 30% in size. Summed up:
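HTR2A-CHO cells, plated 18 h at 37 C/5% CO2, dye-loaded 1 h at 37 C; compounds in DMSO added by pin tool (agonist mode). Intracellular calcium flux read as kinetic fluorescence on FDSS over 2 min at 1 s intervals.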

The target in test [12] is Muscarinic acetylcholine receptor M1 (Homo sapiens) (UniProt P11229). The test is described as follows: Cholinergic receptor muscarinic 1 (CHRM1) small molecule agonists, cell-based qHTS assay (AID 1963589). Further: nearly all actives have a fitted effect of over 35% in size. Summed up:
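Agonist-mode qHTS in CHO cells stably carrying human muscarinic M1. Intracellular calcium is tracked by fluorescence every second after compound transfer; each compound runs at 15 concentrations in three independent runs.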

A short description of test [13]: cAMP Responsive Elements (CRE) small molecule agonists, cell-based qHTS assay (AID 1963590). Summed up: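 Agonist mode qHTS in CRE-bla HEK 293T cells: compounds dosed from DMSO for 3 h at 37 C/5% CO2, followed by LiveBLAzer B/G FRET substrate for 2 h at room temperature.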
A short description of test [14]: cAMP Responsive Elements (CRE) small molecule antagonists, cell-based qHTS assay (AID 1963591; active means well fitted inhibition curve with a large enough effect in the signal ratio in the repeat runs, not every such curve was filed as active; the % refers to the signal ratio). Summed up:
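Antagonist mode: test compounds are co-incubated with the adenylyl cyclase activator NKH477 (0.25 uM final) on CRE-bla HEK293T cells for 3 h at 37 °C, followed by LiveBLAzer substrate loading.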

Test [15] has as its target Beta-2 adrenergic receptor (Homo sapiens) (UniProt P07550). The test is described as follows: Adrenergic beta2 receptor (ADRB2) small molecule antagonists, cell-based qHTS assay (AID 1963592). Further: series mostly up to about 92 µM; nearly all actives have a fitted effect of over 50% in size. Summed up: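 Cells (CHO, stable ADRB2 overexpression) incubated 18-20hr at 37C; compounds added from DMSO; agonist mix (1nM isoproterenol, 100uM IBMX, 25uM Ro-20-1724) added; 0.5hr RT; d2-cAMP and anti-cAMP-cryptate added; 1hr RT; 665/615 nm read.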

Test [16] has the same target. The test is described as follows: Adrenergic beta2 receptor (ADRB2) small molecule agonists, cell-based qHTS assay (AID 1963593).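 Further: CHO cells stably overexpressing human ADRB2.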 Summed up: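 CHO cells stably over-expressing ADRB2 were plated overnight at 37C, then dosed with compounds plus a stimulation mix containing 100uM IBMX and 25uM Ro-20-1724 for 0.5hr at room temperature. cAMP was measured by HTRF competition, 1hr.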

Test [17] addresses D(2) dopamine receptor (Homo sapiens) (UniProt P14416). The test is described as follows: Dopamine D2 receptor (DRD2) small molecule agonists, cell-based qHTS assay (AID 1963594). Further: nearly all actives have a fitted effect of over 35% in size. Summed up: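 HEK293 cells stably expressing DRD2 were cultured 24 h at 37 C, then given Ro20-1724 (0.1 mM final) and compounds for 10 min at room temperature. NKH477 (200nM) was then added for 30 min. cAMP was read by HTRF.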

Test [18] shares this target. The test is described as follows: Dopamine D2 receptor (DRD2) small molecule antagonists, cell-based qHTS assay (AID 1963595; active means well fitted inhibition curve with a large enough effect in the signal ratio in the repeat runs, with a control signal flat; the % refers to the signal ratio). Summed up:
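Antagonism was scored as restored cAMP in HEK293-DRD2 cells. These cells were stimulated with 200 nM NKH477 and 12 nM quinpirole for 30 min at room temperature, in the presence of 0.1 mM Ro20-1724.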

Test [19] has as its target Muscarinic acetylcholine receptor M1 (Homo sapiens) (UniProt P11229). The test is described as follows: Cholinergic receptor muscarinic 1 (CHRM1) small molecule antagonists, cell-based qHTS assay (AID 1963588). Further: nearly all actives have a fitted effect of over 40% in size. Summed up: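 CHRM1-CHO calcium-flux assay, antagonist mode. Cells were seeded 18 h, dye-loaded 1 h at 37 C and given compound for 5 min at RT, then acetylcholine was added at 50nM. FDSS fluorescence was read 3 min; 15 concentrations, three runs.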

“And” between values parts separate entries of the source, which are not always exact repeats. Identical values can stand only once. Records with an inconclusive call do not appear. A structure can be active in one record and inactive in another. The source made the active and inactive calls. Unless noted, the call rests on the fitted dose curve.

Chain of Beta-2 adrenergic receptor (Homo sapiens) (P07550 whole entry, looked up): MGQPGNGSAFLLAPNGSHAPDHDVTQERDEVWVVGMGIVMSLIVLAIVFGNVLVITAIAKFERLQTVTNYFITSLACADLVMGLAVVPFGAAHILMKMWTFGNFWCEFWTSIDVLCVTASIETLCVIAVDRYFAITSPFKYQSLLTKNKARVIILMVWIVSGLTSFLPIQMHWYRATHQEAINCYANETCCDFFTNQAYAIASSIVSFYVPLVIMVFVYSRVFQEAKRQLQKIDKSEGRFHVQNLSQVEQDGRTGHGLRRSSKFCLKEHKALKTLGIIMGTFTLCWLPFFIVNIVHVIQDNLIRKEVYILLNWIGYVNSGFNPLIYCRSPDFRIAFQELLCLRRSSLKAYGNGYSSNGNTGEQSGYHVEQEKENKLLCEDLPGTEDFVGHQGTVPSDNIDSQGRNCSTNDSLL
Chain of Muscarinic acetylcholine receptor M1 (Homo sapiens) (P11229 whole entry, looked up): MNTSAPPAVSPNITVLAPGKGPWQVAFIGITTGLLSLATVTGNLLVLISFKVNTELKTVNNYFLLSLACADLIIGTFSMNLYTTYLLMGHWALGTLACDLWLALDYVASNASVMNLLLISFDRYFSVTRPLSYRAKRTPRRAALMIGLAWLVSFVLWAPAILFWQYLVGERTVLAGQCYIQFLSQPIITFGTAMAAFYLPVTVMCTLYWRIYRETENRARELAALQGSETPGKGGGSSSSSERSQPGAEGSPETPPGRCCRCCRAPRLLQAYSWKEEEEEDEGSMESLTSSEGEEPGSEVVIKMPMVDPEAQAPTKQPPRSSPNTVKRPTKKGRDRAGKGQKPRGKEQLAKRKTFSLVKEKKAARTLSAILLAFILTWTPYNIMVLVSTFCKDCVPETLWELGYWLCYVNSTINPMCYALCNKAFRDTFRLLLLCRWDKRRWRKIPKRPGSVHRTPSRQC
Chain of D(2) dopamine receptor (Homo sapiens) (P14416 whole entry, looked up): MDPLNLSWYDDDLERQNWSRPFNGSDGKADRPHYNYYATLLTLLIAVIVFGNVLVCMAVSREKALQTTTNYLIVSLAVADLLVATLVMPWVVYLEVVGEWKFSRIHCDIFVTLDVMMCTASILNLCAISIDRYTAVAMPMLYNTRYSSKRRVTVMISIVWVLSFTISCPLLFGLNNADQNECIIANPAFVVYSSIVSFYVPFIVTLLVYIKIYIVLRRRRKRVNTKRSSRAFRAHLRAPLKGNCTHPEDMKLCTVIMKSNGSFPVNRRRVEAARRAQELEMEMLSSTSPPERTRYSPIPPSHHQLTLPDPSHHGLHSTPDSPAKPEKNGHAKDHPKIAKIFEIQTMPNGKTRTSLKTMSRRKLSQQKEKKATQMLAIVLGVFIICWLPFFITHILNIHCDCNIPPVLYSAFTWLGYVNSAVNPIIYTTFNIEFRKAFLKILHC
Chain of KiSS-1 receptor (Homo sapiens) (Q969F8 whole entry, looked up): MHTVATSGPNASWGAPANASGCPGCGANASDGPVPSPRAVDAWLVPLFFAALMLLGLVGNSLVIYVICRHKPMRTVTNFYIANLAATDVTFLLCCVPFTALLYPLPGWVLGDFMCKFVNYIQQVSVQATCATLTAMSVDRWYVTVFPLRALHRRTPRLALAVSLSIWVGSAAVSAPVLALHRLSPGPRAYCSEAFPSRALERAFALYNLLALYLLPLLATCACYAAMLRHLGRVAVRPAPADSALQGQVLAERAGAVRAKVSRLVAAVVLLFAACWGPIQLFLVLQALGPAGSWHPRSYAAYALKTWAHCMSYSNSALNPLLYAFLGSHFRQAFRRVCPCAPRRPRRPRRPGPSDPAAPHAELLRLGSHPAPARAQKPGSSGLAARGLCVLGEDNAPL

Turning to `O=C(O)/C=C/c1ccccc1`, the Potency result in [1], in test [2], in test [3], in [4], in test [5] and in [6] was “inactive” each time. The Potency entry in test [7], in [8], in test [9], in test [10], in test [11] and in [12] was “inactive” in each case. Besides, the Potency result in test [13], in test [14], in [15], in test [16], in [17] and in test [18] was “inactive” each time.
As to `O=C(CCS)OCC(COC(=O)CCS)(COC(=O)CCS)COC(=O)CCS`, the Potency result in test [1], in test [2], in test [3], in test [4], in test [5] and in [6] was “inactive” in each case. For the same molecule, the Potency entry in test [7], in test [8], in test [9], in [10], in test [11] and in [19] was “inactive” each time. Also, the Potency result in test [12], in [13], in [14], in test [15] and in [17] was “inactive” throughout.
As for `Cc1ccc(C(C)NC(=O)[C@@H](NC(=O)OC(C)C)C(C)C)cc1` (stereo partly specified), the Potency result in test [1], in test [2], in test [3], in test [4], in [5] and in test [6] was “inactive” each time. Moreover, the Potency entry in test [7], in [8], in test [9], in [10], in test [11] and in test [19] was “inactive” throughout. The Potency entry in test [12], in [13], in test [14], in [15] and in test [17] was “inactive” throughout.
As for `O=S(=O)(O)CO`, the Potency entry in test [1], in [2], in test [3], in test [4], in test [5] and in test [6] was “inactive” in each case. Also, the Potency result in test [7], in test [8], in [9], in test [10], in [11] and in test [19] was “inactive” each time. Besides, the Potency entry in [12], in test [13], in test [14], in test [15], in test [16] and in [17] was “inactive” each time. Besides, the Potency result in test [18] is “inactive”.
As to `C=C[Si](OC(=C)C)(OC(=C)C)OC(=C)C`, the Potency entry in [1], in test [2], in test [3], in test [4], in [5] and in test [6] was “inactive” each time. For the same molecule, the Potency result in test [7], in [8], in test [9], in test [10], in test [11] and in test [19] was “inactive” throughout. Moreover, the Potency result in test [12], in test [13], in test [14], in test [15], in test [17] and in [18] was “inactive” throughout.
Regarding `CN1CCc2cccc3c2[C@H]1Cc1ccc(O)c(O)c1-3`, the Potency was 30.9 µM (active) and 22.8 µM (active) in [1]; 1.51 µM (active) and inactive in test [10]. Also, the Potency entry in [2], in [3], in test [4], in test [5], in [6] and in test [7] was “inactive” each time. Further, the Potency entry in [8], in test [9], in test [11], in [19], in [12] and in [13] was “inactive” throughout. The Potency entry in [14] and in [18] was “inactive” each time.
As to `CCOCCOC(=O)/C=C/c1ccc(OC)cc1`, the Potency result in test [1], in test [2], in [3], in [4], in test [5] and in [6] was “inactive” in each case. Besides, the Potency entry in test [7], in test [8], in test [9], in test [10], in test [19] and in test [12] was “inactive” throughout. Further, the Potency result in test [13], in test [14], in test [15], in [16], in test [17] and in test [18] was “inactive” in each case.
For `Oc1ccc(/C=C/c2cc(O)cc(O)c2)cc1`, the Potency result in test [1], in test [3], in [4], in [5], in test [6] and in [7] was “inactive” each time. Further, the Potency result in test [8], in test [9], in [14], in test [15], in test [17] and in test [18] was “inactive” each time. The Potency in [2] was 4.9 µM (active) and 7.7 µM (active) and 11.9 µM (active).

For the origin of these results see PubChem BioAssay (Tox21).
